High-throughput results (PubChem BioAssay)
The list is not random: actives were taken first. Their share in the collection is about 0.89%.
L3MBTL1 inh – inhibitors of human L3MBTL1; AID 485360; Potency, µM (top dose mostly 57.1 µM), inactives show at the highest dose activity, negative = inhibition, hits mostly inhibitors; 0.66% of 230,000 active; AlphaScreen L3MBTL1–H3K9me1 peptide binding; Q9Y468; further: potency means the concentration at half of the fitted maximal effect; on the % scale 0 is the no-effect control and ±100 the full control effect; nearly all actives have a fitted effect of over 60% in size
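First, the protein-peptide complex forms for 30 min at room temperature (L3MBTL1 50 nM, biotinylated H3K9me1 peptide 75 nM). Next, compounds are pin-transferred and incubated 30 min. Finally, AlphaScreen beads are added and read after 30 min.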
Six1-Eya2 blk – Six1/Eya2 interaction inhibition; AlphaScreen GST-Six1/His-Eya2 binding, biochemical; stronger effect = lower value; activity change, % (no concentration beside the values); 0.56% of 360,000 active; in the data active means activity change below about -65%; inconclusive means mostly about -30% to -63%; further: on the % scale 0 is the no-effect control and ±100 the full control effect
Target sequence (O00167 whole entry, looked up): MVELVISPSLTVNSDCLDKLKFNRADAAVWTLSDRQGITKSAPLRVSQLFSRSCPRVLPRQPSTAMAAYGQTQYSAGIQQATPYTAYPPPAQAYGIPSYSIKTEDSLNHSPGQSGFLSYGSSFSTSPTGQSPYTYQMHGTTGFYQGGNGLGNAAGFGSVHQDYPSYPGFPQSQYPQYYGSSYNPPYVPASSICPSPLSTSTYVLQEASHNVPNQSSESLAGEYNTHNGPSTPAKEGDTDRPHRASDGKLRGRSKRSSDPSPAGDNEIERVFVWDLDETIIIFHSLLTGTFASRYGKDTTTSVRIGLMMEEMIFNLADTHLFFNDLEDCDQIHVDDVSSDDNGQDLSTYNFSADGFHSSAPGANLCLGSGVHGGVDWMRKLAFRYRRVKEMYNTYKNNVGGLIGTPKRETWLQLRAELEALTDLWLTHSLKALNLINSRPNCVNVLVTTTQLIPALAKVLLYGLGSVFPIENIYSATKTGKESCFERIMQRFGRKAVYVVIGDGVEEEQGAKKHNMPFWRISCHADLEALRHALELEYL
Target sequence (Q15475 whole entry, looked up): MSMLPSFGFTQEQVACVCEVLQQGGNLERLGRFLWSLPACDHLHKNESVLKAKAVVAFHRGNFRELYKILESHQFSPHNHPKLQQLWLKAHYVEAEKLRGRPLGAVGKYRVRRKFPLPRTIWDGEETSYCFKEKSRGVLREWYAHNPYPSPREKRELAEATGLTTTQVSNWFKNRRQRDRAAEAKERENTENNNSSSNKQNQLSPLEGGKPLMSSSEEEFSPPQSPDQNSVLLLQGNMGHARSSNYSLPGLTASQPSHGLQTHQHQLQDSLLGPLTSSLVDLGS
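Compounds are tested against tagged Six1 and Eya2 proteins bridged by glutathione donor and nickel acceptor beads; after a one-hour incubation at 37 °C without light, AlphaScreen emission is recorded.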
CtBP-E1A blk – inhibitors of CtBP/E1A interaction. AlphaScreen GST-E1A/His-CtBP binding, 1536-well; stronger effect = lower value. activity change, % (no concentration beside the values). 0.49% of 340,000 active; in the data active means activity change below about -65%; inconclusive means mostly about -30% to -63%; further: on the % scale 0 is the no-effect control and ±100 the full control effect
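GST-E1A and His-tagged CtBP (125 nM each as 5X stock) were preincubated with pin-transferred compound for 2 h at 37 °C in the dark, then glutathione donor and nickel acceptor beads were added for 1 h before AlphaScreen reading.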
Eya2 inh – Eya2 (human) phosphatase inhibition; recombinant Eya2, OMFP fluorescence dephosphorylation (OMFP is methylfluorescein phosphate); Potency, µM (top dose mostly 76.9 µM), without a hit: top-dose activity, negative = inhibition, most hits filed as inhibitors; 0.006% of 330,000 active; AID 488837; further: potency means the concentration at half of the fitted maximal effect; on the % scale 0 is the no-effect control and ±100 the full control effect
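Eya2 protein (added as 0.2 uM solution) was preincubated with compound for 10 min at ambient temperature in 50 mM HEPES pH 7.5, 50 mM NaCl, 5 uM MgCl2, 0.05% BSA, 1 mM DTT. OMFP (added at 50 uM) then reacted 10 min; fluorescence read at 485/525 nm.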
MBNL1 CUG block – inhibitors of human MBNL1 binding to CUG repeat RNA | Potency, µM (doses to about 57.5 µM), for inactives: at the highest dose activity change, negative = inhibition, most hits filed as inhibitors | 0.036% of 280,000 active | Q9NR56 | TR-FRET MBNL1-His/biotin-(CUG)12 binding, 665/545 ratio; active means well fitted inhibition curve with a large enough effect in the signal ratio, with a control signal flat, not every such curve was filed as active; inconclusive means small, poorly fitted or top-dose-only effect, or effect the other way, or a change in a side signal; inactive means no such curve, though single readings can be large or run the other way; the % refers to the signal ratio; further: potency means the concentration at half of the fitted maximal effect; on the % scale 0 is the no-effect control and ±100 the full control effect
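Ratiometric TR-FRET (665 over 545 nm, excitation 340 nm) tracks disruption of MBNL1-His/biotin-(CUG)12 complex after 60 min at room temperature, with compounds at 92 nM to 58 uM final.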
CBFb-RUNX1 inh – inhibitors of human CBF-beta and RUNX1 interaction; Q01196+Q13951; AlphaScreen CBFb-His/RUNX1-biotin binding, biochemical; Potency, µM (titrated, usually from 59.8 µM), for the others: at the top dose activity, negative = inhibition, most hits filed as inhibitors; 230,000 tested, under 10 active; AID 1477; further: % of control where 0% means no effect
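Read-out: AlphaScreen. Format: His-CBF-beta with biotinylated RUNX1 (30 nM each) preincubated 20 min, compound 15 min, Ni-chelate plus streptavidin beads 90 min; room temperature throughout.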
The depositor's hits bear a star; [ ] = another dose, or the depositor's remark. Unless noted, the call rests on the fitted dose curve; in most records, active means well fitted curve in the direction sought with a large enough effect; inconclusive means small, poorly fitted or top-dose-only effect, or another doubt; inactive means no such curve, though single readings can be large; an effect the other way counts as inactive or inconclusive.

For CC(Oc1ncnc2ccccc12)C(=O)Nc1cccc(S(=O)(=O)N2CCOCC2)c1 (stereo not drawn) the results were L3MBTL1 inh 0%, Six1-Eya2 blk -2, CtBP-E1A blk -2, Eya2 inh -5%, MBNL1 CUG block -5% and CBFb-RUNX1 inh -1%.
`O=S1(=O)CC(N2CCCC2)CN1Cc1cn(Cc2ccccc2)nn1` (stereo not drawn) gave Six1-Eya2 blk 2 and CtBP-E1A blk 2.
Screening COc1ccccc1NS(=O)(=O)c1cc(NC(=O)c2cnccn2)ccc1N1CCOCC1 returned L3MBTL1 inh -7%, Six1-Eya2 blk inconclusive, CtBP-E1A blk -73*, Eya2 inh 3% and CBFb-RUNX1 inh -9%.
CCN(CC)c1ccc(/C=N/NC(=S)NC)c(O)c1 was read as Six1-Eya2 blk -90*, CtBP-E1A blk inconclusive, Eya2 inh -14%, MBNL1 CUG block 17% and CBFb-RUNX1 inh inconclusive.
Screening CCOC(=O)C(Nc1ccc2ccccc2c1)C(=O)OCC returned L3MBTL1 inh 28µM*, Six1-Eya2 blk -28, CtBP-E1A blk -29, Eya2 inh -3%, MBNL1 CUG block inconclusive and CBFb-RUNX1 inh -15%.
O=C(NCCOC(=O)c1c(F)cccc1Cl)c1c(F)cccc1Cl was read as Six1-Eya2 blk 9, CtBP-E1A blk 2, Eya2 inh -3% and MBNL1 CUG block 11%.
`S=c1[nH]nc(-c2n[nH]c3c2CCC3)n1/N=C/C=C/c1ccco1` gave L3MBTL1 inh 28µM*, Six1-Eya2 blk -1, Eya2 inh 20% and CBFb-RUNX1 inh inconclusive.
Screening O=C(N/N=C/c1ccc(O)cc1O)c1ccc(NC(=O)C2CCCCC2)cc1 returned Six1-Eya2 blk -72*, CtBP-E1A blk -90*, Eya2 inh -7% and MBNL1 CUG block -15%.
O=C(Nc1ccc2nc(-c3ccco3)c(-c3ccco3)nc2c1)N1CCCCCC1 was read as L3MBTL1 inh 3.5µM*, Six1-Eya2 blk inconclusive, CtBP-E1A blk -8, Eya2 inh 9% and MBNL1 CUG block inconclusive.
For O=C(NC(=S)NNC(=O)c1cnccn1)c1ccc(F)cc1 the results were Six1-Eya2 blk -92*, Eya2 inh -1% and MBNL1 CUG block 6%.
Screening COc1cccc(/C=N/NC(=O)N/N=C/c2cccc(OC)c2O)c1O returned L3MBTL1 inh -4%[2.29 µM], Six1-Eya2 blk inconclusive, CtBP-E1A blk inconclusive, Eya2 inh -3% and MBNL1 CUG block inconclusive.
For O=C(/C=C/c1cccc([N+](=O)[O-])c1)Nn1c(-c2ccccc2F)nc2ccccc2c1=O the results were L3MBTL1 inh -5%, Six1-Eya2 blk -6, CtBP-E1A blk -28, Eya2 inh -14%, MBNL1 CUG block inconclusive and CBFb-RUNX1 inh -10%.
For COc1ccc(/C=N/NC(=O)c2ccccc2)cc1CN1CCN(c2ccc(F)cc2)CC1 the results were L3MBTL1 inh 7%, Six1-Eya2 blk -1, CtBP-E1A blk -3, Eya2 inh -9%, MBNL1 CUG block -3% and CBFb-RUNX1 inh -3%.
`S=c1nc(-c2ccccn2)c(-c2ccccn2)n[nH]1` gave Six1-Eya2 blk -83* and CtBP-E1A blk -89*.
Nc1nc(=S)c2ncn(C3OC(CO)CC3O)c2[nH]1 (stereo not drawn) was read as Six1-Eya2 blk 7 and CtBP-E1A blk 20.
`CCCC(=O)Nc1cccc(C(=O)Nc2ccccc2OCC)c1` gave L3MBTL1 inh -1%, Eya2 inh 4%, MBNL1 CUG block -4% and CBFb-RUNX1 inh 4%.
Cc1ccc(NC(=S)c2nc3ccccc3[nH]2)c(C)c1 was read as L3MBTL1 inh inconclusive, Six1-Eya2 blk -72*, CtBP-E1A blk inconclusive, Eya2 inh -9%, MBNL1 CUG block 0% and CBFb-RUNX1 inh inconclusive.
